Screen size: about 6,200 compounds; about 2,900 (47%) were called active. The set was probably picked from earlier hits. This is one part of the list. Values without a mark were called inactive. Cut-off read from the data, not from the text of the source: active = inhibition above about 50%; inactive = the rest.

By inhibition is commonly meant the relative decrease from the control value, in per cent.

This test can be described thus: Mycobacterium tuberculosis growth inhibition, primary screen (AID 1259343). As to conditions: inhibition: at 10 µM, active compounds read high; outcome: 10 uM.
`CNC(=O)c1ccc(N2CC=C(c3ccc(O)cc3)CC2)nn1`: the inhibition is 91.4% (active). With `O=C(O)CC[N+](=O)[O-]`, the inhibition is 98.6% (active). In the case of `CCN(CC)c1ccc(CN(C)S(=O)(=O)c2ccc(F)cc2)cc1` it was 33.5%. As for `COc1cccc(CN(C)Cc2nc(-c3cccs3)no2)c1`, the figure is 54.7% (active). `Cc1ccc(N=C2NN=C(c3cc(F)ccc3F)CS2)c(C)c1`: the inhibition is 31.9%. As to `Cc1cccc(C2Oc3ccccc3C3CC(c4ccc5c(c4)OCCO5)=NN32)c1` (centres undefined), the inhibition is -14.9%.

With `CS(=O)(=O)c1nnnn1-c1ccccc1Cl`, the inhibition was 95.7% (active).

`CCCCc1oc2ccccc2c1C(=O)c1cc(I)c(OCCN(CC)CC)c(I)c1`: the inhibition was 77% (active). In the case of `CCCNC(=O)COc1c(Cl)cc(Cl)c2ccc(C)nc12` it was 72.1% (active); in that of `Cc1nnc(NC(=O)C(C)SC(F)(F)F)s1` (centres undefined), 91.5% (active). In the case of `CCOC(=O)C1(CCOc2ccccc2)CCN(Cc2cccc(-n3cccn3)c2)CC1` it was 31.7%.

For `CCCS(=O)(=O)Oc1ccc([N+](=O)[O-])cc1-c1nc2ccccc2o1`, the inhibition was 99.4% (active).

As to `Cc1oc(C)c(C(=O)NC2(c3ccccc3)CCC2)c1Br`, the inhibition was 20.5%. As for `COc1ccccc1N1CCN(Cn2nc(C3COc4ccccc4O3)oc2=S)CC1` (centres undefined), the inhibition is 49.9%. In the case of `CN=c1scc(-c2ccc(OC)cc2)n1N=Cc1cc(Br)c(O)c(OC)c1` it was 97.6% (active); in that of `CCNC(=S)NN=C(C)c1ccc(Cl)s1`, -2.97%; in that of `O=C(NCC1CCCc2ccccc21)c1ccccn1` (centres undefined), 3.26%. `O=C(CSc1ncc(-c2ccc([N+](=O)[O-])cc2)[nH]1)NC(C(=O)O)(c1ccccc1)c1ccccc1`: the inhibition is -11.4%. As for `O=C(c1cc(COc2ccc(-n3cncn3)cc2)on1)N1CCC(c2ccncc2)CC1`, the figure is 35.6%; as for `C=CCN=c1scc(-c2ccc(Cl)c(Cl)c2)n1N=Cc1cccnc1`, 68.1% (active). On to `O=C(Nc1ccc(-c2cccc(F)c2)cc1)C1CCCN(C(=O)C2CCOCC2)C1` (centres undefined), for which the inhibition is 76.7% (active). Turning to `Fc1cccc(CN2CCN(Cc3ccc(-c4cccnc4)cc3)CC2)c1`, the inhibition is 46.7%. Regarding `S=c1[nH]nc(-c2ccc(Cl)cc2)o1`, the inhibition is 41.4%. As for `Cc1ccc(C)c(C(C)CNC(=O)c2cnccn2)c1` (centres undefined), the figure is 21.5%. `C=CCNC(=S)NN=C1CCC=C1CCCCC`: the inhibition was 21.5%. As for `CCCC(C)NC(=O)CSc1nnc(-c2ccc(Cl)cc2)o1` (centres undefined), the inhibition is 95.8% (active). In the case of `O=C(Nc1cccc(Cl)c1)Oc1ccccc1-c1ccccc1` it was 17.6%.

Turning to `N#Cc1c(N=CN2CCCCCC2)sc2c1CCCC2`, the inhibition was 99% (active).

As for `Cc1ccc(C)c2[nH]c(=O)c(CCNC(=S)NCCc3ccccc3)cc12`, the inhibition was 51.5% (active).

With `CN1CCc2c(sc(NC(=O)c3ccc(F)cc3)c2-c2nc3ccccc3s2)C1`, the inhibition was 31.8%. Turning to `COc1ccc(-c2cc(C(=O)NN=Cc3ccc(Br)cc3)[nH]n2)cc1`, the inhibition was 36.8%. With `CC1CC1c1ccc(/C=C2/SC(N)=NC2=O)o1` (centres undefined), the inhibition is 5.99%.

For the compound `COc1ccc(C(=O)Nc2cnn(C(C)(C)C)c2)c(O)c1`, the inhibition was -6.01%. In the case of `CN(CC(=O)Nc1sc2c(c1C#N)CCCCC2)Cc1ccco1` it was 49.1%; in that of `FC(F)(F)COCCCn1nnc(-c2ccsc2)n1`, 79.5% (active). In the case of `O=c1cnc2ccccc2n1CCOc1ccc(Br)cc1` it was 22.6%; in that of `Cc1cccc(-c2ccc(NC(=O)C3CCN(C(=O)CC4CCCC4)CC3)cc2)c1`, 89.3% (active); in that of `CCCc1ccc(CN2CCN(Cc3cccc(F)c3)CC2)o1`, 45.4%.

With `Cc1cccc(-c2nnc(C(C)Oc3ccccc3C#N)o2)c1` (centres undefined), the inhibition is 23.4%. In the case of `O=C(Nc1ccc(Oc2ccccc2F)cc1)C1CCN(C(=O)C2CCCO2)CC1` (centres undefined) it was “inactive”; in that of `CC(C)c1ccc(C(C)NC(=O)c2cccn2C)cc1` (centres undefined), 79% (active). As for `COc1ccc(NC(=O)CSc2n[nH]c(C3CC3)n2)cc1`, the figure is 78.8% (active). As for `CC(C)N=C1NN=C(c2c[nH]c3ccccc23)C(c2ccccc2)S1` (centres undefined), the figure is 2.32%; as for `Cc1nc(SCC(=O)c2cccs2)c2c3c(sc2n1)CCCC3`, -1.14%.

`CC(C)Cc1cc(C(=O)N2CCOC(CCCc3ccccc3)C2)n[nH]1` (centres undefined): the inhibition is 54.1% (active).

With `N#Cc1c(Cl)c(Cl)c(Cl)c(C#N)c1Cl`, the inhibition is 102% (active). In the case of `CCOc1ccc(OCCCCOc2ccccc2C(C)=O)cc1` it was 98% (active). Turning to `O=C(Nc1ccc(Oc2ccccc2)nc1)C1CCN(C(=O)[C@@H]2C[C@@H]3C=C[C@H]2C3)CC1`, the inhibition is 56.1% (active). In the case of `CCCSc1nnc(SCC(=O)Nc2nc(C)cs2)s1`, the inhibition was 90.9% (active). In the case of `COc1ccc(C2N=C(c3ccccc3C)NO2)cc1O` (centres undefined) it was “inactive”. In the case of `Clc1ccc(-c2nn3c4cc(N5CCNCC5)ccc4nc3c3ccccc23)cc1` it was 92.9% (active); in that of `NC1=NC(c2cccc(Cl)c2)n2c(nc3ccccc32)N1` (centres undefined), 56.7% (active); in that of `N#CSc1ccc(NS(=O)(=O)c2ccc(Cl)cc2)c(Cl)c1`, 79.8% (active). As for `O=S(=O)(c1cc(Cl)cc(Cl)c1O)N1CCOCC1`, the figure is 19.4%; as for `Cc1cc(C)c(S(=O)(=O)NC(C)c2ccccc2)c(C)c1` (centres undefined), 9.74%. `Cc1ccc(-c2nc(C)sc2CC(=O)NC(C)C2CC2)cc1` (centres undefined): the inhibition is 33.3%.

With `COC(=O)c1cccc(S(=O)(=O)N(C)Cc2ccc(C)cc2C)c1`, the inhibition is 82.9% (active). Regarding `S=C(c1ccc(-c2ccc(Cl)c(Cl)c2)o1)N1CCOCC1`, the inhibition was 19.5%. As for `COc1ccc(CCNC(=O)c2cnc(C)cn2)cc1OC`, the figure is 41.9%; as for `CC(=NNC(=O)c1cc(-c2cccc3ccccc23)n[nH]1)c1ccccc1O`, 41.3%; as for `CCCc1cc(=O)[nH]c(-n2nc(C)cc2NC(=O)c2cccc(F)c2)n1`, 100% (active). As for `N#CC1(C(=O)Nc2nc(-c3ccc(Cl)s3)cs2)CCCC1`, the figure is 89.1% (active); as for `CCc1c(C)nc(-n2nc(C)cc2NC(=O)c2cc(OC)cc(OC)c2)[nH]c1=O`, 101% (active); as for `CC(=O)Oc1ccc2c(=O)oc(COc3ccc(C)c(C)c3)nc2c1`, 60.8% (active).

Take `N#Cc1c(F)cccc1NCc1csc(C2CC2)n1`: the inhibition was 57.3% (active). Consider `CSc1ccc(NC(=O)CC2(C(=O)O)CCCC2)cc1`, for which the inhibition is 85.9% (active).

Regarding `COc1ccc(/C=N\Nc2nc(-c3ccc4c(c3)OCCO4)cs2)cc1OC`, the inhibition was 85.6% (active). On to `N#Cc1nc(COc2ccc(Cl)cc2)oc1N1CCCC1`, for which the inhibition is 92.6% (active). As for `Cc1cc(Br)ccc1NCc1ccc(C#N)cc1`, the inhibition was 35.3%. With `Cc1cc(C)cc(CN2CCC(CCc3ccc(C(F)(F)F)cc3)CC2)c1`, the inhibition is -22.4%. As to `Clc1ccccc1CSCc1csc(Cc2ccc3c(c2)OCO3)n1`, the inhibition is 11.8%.

As for `O=C1NC(=S)C(=Cc2ccc(-c3ccc(F)cc3)o2)S1`, the inhibition is 97.6% (active). As for `Cc1cc(NC(=O)Cc2cc(-c3cc4ccccc4o3)on2)no1`, the figure is -32.2%; as for `CCOC(=O)C(C)Sc1ncnc2c1nnn2-c1ccc(OC)cc1` (centres undefined), 75.5% (active). For `N#Cc1ccc(NC(=O)NC2CC2c2c(F)cccc2F)cc1` (centres undefined), the inhibition is 51.6% (active).

As for `O=C(Nc1ncc(Cc2ccccc2Cl)s1)c1cnccn1`, the inhibition is 92.8% (active). In the case of `CNC(=O)c1ccc2n1CCN(C(=O)OCc1ccccc1)C2C` (centres undefined) it was 16.2%; in that of `O=S(=O)(Nc1ccc(Br)cc1F)c1ccc(Cl)c(C(F)(F)F)c1`, 88.3% (active); in that of `Fc1ccc(F)c(NC(=S)NC2CCCCC2)c1`, 42%. Take `Cc1ccc(NC(=O)CC(=O)N2CCC(C(O)CC(C)C)CC2)cc1Cl` (centres undefined): the inhibition was 88.3% (active). In the case of `CCc1cc(=O)[nH]c(-n2nc(C)cc2NC(=O)c2cc(OC)c(OC)c(OC)c2)n1` it was -22.3%. As for `CCOc1ccc2oc(C(=O)NC(C)(C)CC)c(C)c2c1`, the figure is 64% (active); as for `CC(CCc1ccccc1)N=c1c([N+](=O)[O-])nn(-c2ccccc2)n1O` (centres undefined), 102% (active). As for `CC(C)(C)c1ccc(C=NOCc2ccc([N+](=O)[O-])cc2)cc1`, the figure is -20.2%; as for `CC(NC(=O)CN(C)CC(=O)Nc1ccc(Cl)c(Cl)c1)c1ccco1` (centres undefined), 86.6% (active). Take `O=S(=O)(Nc1ccc(F)cc1F)c1ccccc1Cl`: the inhibition was 82.3% (active). As for `Nc1ccc2oc(-c3cc(F)c(F)cc3Cl)nc2c1`, the figure is -28%. As to `CCCNC(=O)CN1CCc2cc(Br)ccc21`, the inhibition is 74.1% (active). As for `CN(C(=O)Nc1nc2ccc(F)cc2s1)C1CCCc2ccccc21` (centres undefined), the figure is 74.2% (active); as for `Cc1ccc(SCCCCN2C(=O)NC(C)(C)C2=O)cc1`, -48.6%. In the case of `Oc1ccc(C2=CCN(c3ncnc4ccccc34)CC2)cc1` it was 15.6%. In the case of `CN(C)Cc1ccc2ccc3cccc4ccc1c2c34` it was 90.5% (active).

In the case of `CCOc1ccc(-c2ccc(=O)n(Cc3ccc(F)cc3)n2)cc1`, the inhibition was 90.8% (active). As for `COc1ccc2c(CC(=O)Nc3nc(CN4CCCCC4)cs3)coc2c1`, the figure is 26.5%; as for `CC1(C(=O)Nc2nc(-c3ccccc3Cl)cs2)Cc2ccccc2C(=O)O1` (centres undefined), 37.1%; as for `CCCCN(C)C(=O)c1cc(-c2ccc(C)s2)[nH]n1`, 25.6%. Take `CC(C)Oc1ccc(CNC(=O)c2ccco2)cc1F`: the inhibition is 99.8% (active). As for `C1=C(CCNc2ncnc3sc4c(c23)CCC4)CCCC1`, the inhibition was 97% (active). In the case of `CNc1snc(C)c1C(=O)OCc1ccc(-n2cccn2)cc1` it was 50.2% (active).

As to `Fc1ccccc1-c1nnn(Cc2ccc3c(c2)OCO3)n1`, the inhibition was 48.7%. In the case of `COc1ccc2c(C)nc(N=C(N)N)nc2c1`, the inhibition is 38.5%.

On to `Cc1cccc(CN(C)C)c1OC(=O)N(C)C`, for which the inhibition is 3.93%. In the case of `CSc1ncc(Cl)c(C(=O)C(C#N)c2nc3ccc(Br)cc3c(=O)[nH]2)n1` (centres undefined) it was 15.1%; in that of `CN(CCCc1ccccc1)Cc1nc(C2CC2)no1`, 78.2% (active); in that of `CCCc1ccc(-c2ccc(NC(=O)C3COCCO3)cc2)cc1` (centres undefined), 72.3% (active). Take `CCOC(C)c1nc(CSc2ncnc3c2cnn3C)cs1` (centres undefined): the inhibition is 40%. With `O=P(Nc1cccc(F)c1)(Oc1ccccc1F)Oc1ccccc1F`, the inhibition was 22%. As for `CCc1ccc(NC(=O)COC(=O)c2cc(C(C)=O)n3ccccc23)cc1`, the figure is 65% (active); as for `COc1ccc(N(CC(F)(F)F)C(=O)CCl)cc1`, 84.1% (active).

(Values after PubChem BioAssay AID1259343 (VanderVen Lab, College of Veterinary Medicine, Cornell …, 2017).)
